Pf growth 48h: Primary qHTS for delayed death inhibitors of the malarial parasite plastid, 48 hour incubation | P. falciparum luciferase growth in erythrocytes, 48 h | actives 5.9% (n = 310,000) | Potency, µM (top dose mostly 28.7 µM), hits mostly inhibitors
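Erythrocytes infected with P. falciparum carrying an integrated firefly luciferase reporter (2% hematocrit, 0.1% parasitemia final) were exposed to compounds in RPMI 1640 with 0.5% Albumax at 37 C, 5% CO2. Growth inhibition was scored as reduced luminescence.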
Pf growth 96h: Primary qHTS for delayed death inhibitors of the malarial parasite plastid, 96 hour incubation | P. falciparum luciferase reporter growth, 96 h | Potency, µM (top dose mostly 28.7 µM), usual class: inhibitors | actives 6.9% (n = 320,000)
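P. falciparum expressing integrated firefly luciferase, in erythrocytes at 2% hematocrit, 0.05% parasitemia, incubated with compounds 96 h at 37 C, 5% CO2. Growth inhibition read as loss of luminescence; two-generation exposure targets delayed-death apicoplast inhibitors.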
Shiga inhibitor: A qHTS for Small Molecule Inhibitors of Shiga Toxin | AID 2315, 2010 | actives 9.2% (n = 290,000) | Vero cells, Shiga toxin protein synthesis inhibition reporter | inhibition, % at 38.7 µM; in the data active means inhibition mostly above about 28%, no sharp cut-off; inactive means mostly below about 43%
LASV entry inh: qHTS for Inhibitors of binding or entry into cells for Lassa Virus; Lassa virus pseudotype entry inhibition, cell reporter; Potency, µM (top dose mostly 37.9 µM), hits mostly inhibitors; actives 1.2% (n = 300,000); calls by dose curve; tested in HEK293 cells; further: nearly all actives have a fitted effect of over 50% in size
CHX counter: Cycloheximide Counterscreen for Small Molecule Inhibitors of Shiga Toxin; cell reporter, cycloheximide protein synthesis inhibition counterscreen; max response, %; actives 12% (n = 300,000); AID 2314, 2010; in the data active means max response mostly above about 13%, no sharp cut-off; inactive means mostly below about 14%; further: read at 38.3 µM for the half of the compounds with a filed dose
MARV entry inh: qHTS for inhibitors of binding or entry into cells for Marburg Virus | Marburg virus pseudotyped entry inhibition, cell reporter | Potency, µM (highest dose often 37.8 µM), hits mostly inhibitors | actives 1.8% (n = 300,000) | AID 540276, 2011; calls by dose curve; tested in HEK293 cells
Large screens that a line does not name were inactive. This is a sample that favours compounds with a hit; in the whole collection about 19% have one here. Unless noted, the call rests on the fitted dose curve; in most records, active means well fitted inhibition curve with a large enough effect; inconclusive means small, poorly fitted or top-dose-only effect, or another doubt; inactive means no such curve, though single readings can be large or run the other way.

O=c1[nH]cnc2sc(-c3ccccc3)cc12	CHX counter 56, MARV entry inh inconclusive (no result: Pf growth 48h)
O=C(NCc1ccccn1)C(C(=O)c1ccc(F)cc1)n1ccccc1=O (configuration not stated)	Pf growth 96h 13.1µM, MARV entry inh inconclusive
Cc1cc(N2CCN(CC(O)C(F)(F)F)CC2)c2ccccc2n1 (configuration not stated)	Pf growth 96h inconclusive, MARV entry inh inconclusive
COc1ccc(CCn2c(=N)c(C(=O)NCCN3CCOCC3)cc3c(=O)n4ccccc4nc32)cc1OC	Pf growth 48h inconclusive, Pf growth 96h inconclusive, MARV entry inh inconclusive
COCCn1c(=O)c2c(nc3n2CCCN3CCc2ccccc2)n(C)c1=O	none
CCc1cc(=O)oc2c3c(cc(OCC(=O)NCCC(=O)O)c12)OC(C)(C)CC3	Pf growth 96h inconclusive
CN(C(=O)COC(=O)c1cncc(Br)c1)C1CCCCC1	MARV entry inh inconclusive (no result: Pf growth 48h, Pf growth 96h, Shiga inhibitor, CHX counter)
CN(C)S(=O)(=O)c1cccc(COC(=O)c2ccc(Cl)cc2O)c1	Pf growth 48h inconclusive, Shiga inhibitor 106, CHX counter 45 (no result: LASV entry inh, MARV entry inh)
CC(C)(C)OC(=O)N1CCC(CC2CC(c3cccc(Br)c3)=NO2)(C(=O)NCC2CCCCC2)CC1 (configuration not stated)	Pf growth 48h inconclusive, Pf growth 96h inconclusive, CHX counter 13 (no result: LASV entry inh, MARV entry inh)
OCC1CCCN(C(=S)Nc2ccc(OC(F)F)cc2)C1 (configuration not stated)	Shiga inhibitor 63, CHX counter 26
Cn1c(/C(C#N)=C(\O)c2ccc(Cl)s2)nc2ccccc21	none (no result: LASV entry inh, MARV entry inh)
COc1ccc(C/C(N)=N/OC(=O)c2ccc(Cl)cc2)cc1	Pf growth 48h inconclusive, Shiga inhibitor 55, LASV entry inh inconclusive, CHX counter 21
Cc1nc2cc(-c3ccc(Br)cc3)[nH]n2c(=O)c1Cl	Pf growth 48h inconclusive, Pf growth 96h 9.3µM (no result: LASV entry inh, MARV entry inh)
Cc1ccnn2cc3c(=O)n(C)c(=O)n(C)c3c12	none (no result: LASV entry inh)
O=C(N/N=C/c1cc([N+](=O)[O-])ccc1Cl)c1cnccn1	none
Cc1cccc(NC(=O)C(=O)N/N=C/c2ccncc2)c1	MARV entry inh inconclusive
CCOc1ccc(Nc2nc(Cc3nnc(SCC(=O)O)o3)cs2)cc1	Pf growth 96h inconclusive
CCC(C)NS(=O)(=O)c1ccc(S(=O)(=O)Nc2cc3c(cc2C(C)=O)OCO3)cc1 (configuration not stated)	Pf growth 96h 9.3µM
Cc1cccc(-c2nnc(SCc3ccccc3)o2)c1	Shiga inhibitor 92, CHX counter 28
O=C(Nc1ccccc1)c1cccc(-c2nnc(-c3ccccc3)o2)c1	CHX counter 17.2
Cc1cc(C)c2nc(N3CCCC(C(=O)N4CCC(C(N)=O)CC4)C3)sc2c1 (configuration not stated)	none (no result: Pf growth 48h)
CCOC(=O)C1=C(C)NC(C)=C(C(=O)OCC)C1C(=O)OCC(=O)NC(C)c1ccccc1 (configuration not stated)	Pf growth 48h inconclusive, Pf growth 96h 13µM, LASV entry inh inconclusive, MARV entry inh inconclusive (no result: Shiga inhibitor, CHX counter)
CCN(CC)c1ccc(NC(=O)c2cccc(C)c2)cc1S(=O)(=O)Nc1ccccc1OC	Pf growth 48h 7.4µM, Pf growth 96h 2.9µM, LASV entry inh inconclusive, MARV entry inh inconclusive
Nc1cc(=O)[nH]c(SCc2ccccc2Cl)n1	none (no result: LASV entry inh, MARV entry inh)
c1ccc2c(c1)OCCOCCOCCOCCOc1ccccc1OCCOCCOCCO2	Pf growth 96h 12µM, LASV entry inh inconclusive, MARV entry inh inconclusive
CCN1CCN(Cc2ccc(NC(=O)Nc3ccccc3)cc2)CC1	Shiga inhibitor active, LASV entry inh inconclusive, CHX counter 45.7, MARV entry inh inconclusive
O=C(CCSc1ccccc1)NCCSCc1ccccc1	none
CC(C)C(NS(=O)(=O)c1ccccc1)C(=O)N1CCCCCC1 (configuration not stated)	none
CCOC(=O)c1c(NC(=O)/C(C#N)=C/c2ccc(OC)cc2)sc2c1CCC2	none (no result: Pf growth 48h, Pf growth 96h, Shiga inhibitor, CHX counter, MARV entry inh)
CN1CCN(c2ccc(NC(=O)CSc3ccccc3)cc2F)CC1	Shiga inhibitor 61, LASV entry inh inconclusive, CHX counter 49, MARV entry inh inconclusive
COc1nnc(-c2ccc(C)c(S(N)(=O)=O)c2)c2ccccc12	Pf growth 96h 2.9µM (no result: Pf growth 48h, LASV entry inh, MARV entry inh)
Cc1noc(NS(=O)(=O)c2ccc(NC(=O)c3cnc4scc(C)n4c3=O)cc2)c1C	none (no result: LASV entry inh, MARV entry inh)
CCOC(=O)c1cc2c(=O)n3ccccc3nc2n(CCOC)c1=NC(=O)c1c(-c2c(F)cccc2Cl)noc1C	Pf growth 48h inconclusive, Pf growth 96h 5.9µM, LASV entry inh inconclusive, MARV entry inh inconclusive
COc1ccc(NC(=O)CSc2nnc(CNC(=O)c3cccs3)o2)c(OC)c1	Pf growth 48h inconclusive
COc1ccc(C(=O)Nc2ccc(-c3nc4ccccc4s3)cc2C)cc1Cl	MARV entry inh inconclusive (no result: Pf growth 48h, Pf growth 96h, Shiga inhibitor, CHX counter)
COc1ccc(CCNC(=O)C2CC(c3cccc([N+](=O)[O-])c3)=NO2)cc1 (configuration not stated)	Shiga inhibitor 160, CHX counter 47 (no result: LASV entry inh, MARV entry inh)
Cc1ccccc1C(=O)c1c[nH]c(C(=O)NCC2CCCO2)c1 (configuration not stated)	none
CC(=O)N(CCc1cccc(C)c1)Cc1cc2cc(C)ccc2[nH]c1=O	none (no result: LASV entry inh, MARV entry inh)
COc1ccccc1OCCC(=O)OCC(=O)Nc1ccc2c(c1)OCCO2	none (no result: Pf growth 48h, Pf growth 96h, Shiga inhibitor, CHX counter)
CCNC(=O)c1cc2c(=O)n3cccc(C)c3nc2n(CCc2ccccc2)c1=N	Pf growth 48h 1.7µM (no result: Pf growth 96h)
O=C(NCC1CCCO1)c1cc(-c2ccc(F)cc2)no1 (configuration not stated)	Pf growth 96h inconclusive, Shiga inhibitor 97, CHX counter 45 (no result: LASV entry inh, MARV entry inh)
CCOC(=O)c1cc2c(=O)n3cccc(C)c3nc2n(Cc2ccco2)c1=NC(=O)c1cccnc1	Pf growth 48h inconclusive, Pf growth 96h inconclusive, Shiga inhibitor 33, MARV entry inh inconclusive
Cc1cc(-c2nnc(CCC(=O)NC(C)c3ccc(F)cc3)o2)no1 (configuration not stated)	Pf growth 96h inconclusive (no result: LASV entry inh, MARV entry inh)
COc1ccc(-c2[nH]ncc2[C@@H]2C[C@H]3CN(Cc4ccccc4C)C(=O)[C@]34CCCN24)cc1	Pf growth 48h 3.3µM (no result: LASV entry inh, MARV entry inh)
Cc1cc(NC(=O)c2ccccc2)n(-c2nc3ccccc3[nH]2)n1	Pf growth 96h inconclusive (no result: LASV entry inh, MARV entry inh)
O=C(/C=C/c1ccc2ccccc2n1)c1cc(Cl)ccc1O	Pf growth 48h 2.33µM, Pf growth 96h inconclusive, Shiga inhibitor 65.7, CHX counter 39.1
CCC(C)/C(C)=N/NC(=O)c1ccc(COc2ccc(Cl)c(C)c2)cc1 (configuration not stated)	CHX counter 38, MARV entry inh inconclusive
C/C(=N/NC(N)=S)c1ccc(Br)s1	Pf growth 48h 14.7µM, LASV entry inh inconclusive, MARV entry inh inconclusive
Cc1noc(-c2ccc(N(C)Cc3ccccc3)c([N+](=O)[O-])c2)n1	LASV entry inh inconclusive (no result: Pf growth 48h, Pf growth 96h, Shiga inhibitor, CHX counter)
CCCN1C(=O)c2cc(C(=O)Nc3ccccc3OC)ccc2C1Nc1ccccc1OC (configuration not stated)	Pf growth 48h 10µM, Pf growth 96h inconclusive, LASV entry inh inconclusive, MARV entry inh inconclusive
